{"source": "PubChem BioAssay (EPA / NIEHS)", "note": "“And” between values parts separate entries of the source, which are not always exact repeats. Equal values may be shown once. The source made the active and inactive calls. How the source made its calls: active means hit-call score of the fitted dose curve at least 0.9, where 1 is the maximum; inactive means score below 0.9."}
{"read-out": "Monocyte Chemoattractant Protein-1 (MCP1), CCL2 (gene 6347)", "experiment": "BSK_hDFCGF_MCP1: BioMAP Diversity Plus: hDFCGF Assay for Monocyte Chemoattractant Protein-1 (MCP1) Biomarker Activity (AID 2284285)", "details": "primary human foreskin fibroblasts", "procedure": "BSK_hDFCGF is a cell-based, multiplexed-readout assay that uses foreskin fibroblast, a human skin primary cell, with measurements taken at 24 hours after chemical dosing in a 96-well plate.BSK_hDFCGF_MCP1 is an assay component measured in the BSK_hDFCGF assay. It measures MCP-1 antibody related to regulation of gene expression using ELISA technology.Data from the assay component BSK_hDFCGF_MCP1 was analyzed at the endpoint, BSK_hDFCGF_MCP1, in the positive analysis fitting direction relative to DMSO as the negative control and baseline of activity. Using a type of binding reporter, gain or loss-of-signal activity can be used to understand protein changes. To generalize the intended target to other relatable targets, this assay endpoint is annotated to the 'cytokine' intended target family, where the subfamily is 'chemotactic factor'.\nThe levels of cell surface (or secreted, indicated by the prefix \"s\") biomarker endpoints were measured by ELISA. Overt cytotoxicity to cells in confluent adherent cultures (all systems other than the BT system) was assessed by measuring total protein levels using sulforhodamine B (SRB) staining in parallel cultures at the time of biomarker measurements, indicated as SRB endpoints. For proliferation assays for adherent cell types, individual cell types are cultured at sub-confluence and relative cell numbers quantified by SRB staining at time points optimized for each system (48 h: 3C and CASM3C systems; 72 h: BT and HDF3CGF systems; 96 h: SAg system). SRB was performed by staining cells with 0.1% SRB after fixation with 10% TCA and reading wells at 560 nm.Viability and proliferation of PBMC (T cells) was quantified by Alamar Blue reduction for the SAg and BT systems. For PBMC viability (referred to as PBMC Cytotoxicity within the assay endpoint names), cells were plated (75,000/well in a 96-well plate) and then chemical samples added for 1 h before addition of activators, SEB and TSST-1 (20 ng/mL final concentration each). Cells were incubated for 90 h. Then, Alamar Blue (20 uL/well) (Invitrogen, Cat DAL1100) was added for 6 h, and the plates were read with a fluorescence microplate reader at 546/580 nm (excitation/emission). For PBMC proliferation, cells were plated and activated as above but incubated for only 16 h prior to addition of Alamar Blue. Plates were read after 6 h."}
{"smiles": "CC(C)CCCC(C)(C)O", "outcome": "inactive"}
{"smiles": "O=S(=O)(O)C(F)(F)C(F)(F)OC(F)(F)C(F)(F)F", "outcome": "inactive"}
{"smiles": "OCC(F)(OC(F)(F)C(F)(OC(F)(F)C(F)(F)C(F)(F)F)C(F)(F)F)C(F)(F)F", "note": "(stereo not drawn)", "AC50": "4.79 µM (active) and 2.83 µM (active)"}
{"smiles": "CCCO[Si](OCCC)(OCCC)OCCC", "outcome": "inactive"}
{"smiles": "C=C(C)C(=O)OCCC(F)(F)C(F)(F)C(F)(F)C(F)(F)C(F)(F)C(F)(F)C(F)(F)C(F)(F)F", "outcome": "inactive"}
{"smiles": "c1ccc(OCCOc2ccccc2)cc1", "outcome": "inactive"}
{"smiles": "CC(C)(CO)CO", "outcome": "inactive"}
{"smiles": "CCCCN(CCO)CCO", "outcome": "inactive"}
{"smiles": "C=C(F)C(=O)OC(C(F)(F)F)C(F)(F)F", "outcome": "inactive"}
{"smiles": "CC(=O)c1ccc(C)cc1", "outcome": "inactive"}
{"smiles": "O=C(O)C(F)(F)C(F)(F)C(F)(F)C(F)(F)C(F)(F)C(F)(F)C(F)(F)C(F)F", "outcome": "inactive"}
{"smiles": "CCn1cc(C(=O)O)c(=O)c2ccc(C)nc21", "outcome": "inactive"}
{"smiles": "O=C(O)C(F)(F)OC(F)(F)C(F)(F)OC(F)(F)C(F)(F)C(F)(F)C(F)(F)F", "outcome": "inactive"}
